Test results: PubChem BioAssay AID1159580 (chemical genetic matrix, 2015)
The whole screen tested about 5,500 compounds, of which about 2,000 (36%) were called active. Roughly 18% stayed inconclusive and do not appear here. No stated cut-off is given here; in the data, active means normalized growth mostly below about 0.91 (no sharp cut-off); inconclusive means no clear call, values can overlap the other calls; inactive means mostly above about 0.92. This is one part of the list.

Assay: chemical genetic growth profiling, strain panel (AID 1159580);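 further: tested at 20 µM; growth read once vehicle control cultures reached saturation at 30 °C; 1 = growth at the plate median or of vehicle wells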
Conditions: S. cerevisiae deletion strains, growth OD
[1] = locus YAR019C, strain CDC15, stronger effect = lower value
[2] = locus YBL105C, strain PKC1, stronger effect = lower value
[3] = locus YBR135W, strain CKS1, stronger effect = lower value
[4] = locus YBR136W, strain MEC1, stronger effect = lower value
[5] = locus YBR160W, strain CDC28, stronger effect = lower value
[6] = locus YDL017W, strain CDC7, stronger effect = lower value
[7] = locus YDL028C, strain MPS1, stronger effect = lower value
[8] = locus YDL101C, strain DUN1, stronger effect = lower value
[9] = locus YDL108W, strain KIN28, stronger effect = lower value
[10] = locus YDL132W, strain cdc53, stronger effect = lower value
[11] = locus YDL214C, strain PRR2, stronger effect = lower value
[12] = locus YDR052C, strain DBF4, stronger effect = lower value
[13] = locus YDR054C, strain cdc34, stronger effect = lower value
[14] = locus YDR226W, strain ADK1, stronger effect = lower value
[15] = locus YDR477W, strain SNF1, stronger effect = lower value
[16] = locus YER123W, strain YCK3, stronger effect = lower value
[17] = locus YER133W, strain GLC7, stronger effect = lower value
[18] = locus YFL009W, strain cdc4, stronger effect = lower value
[19] = locus YFL029C, strain CAK1, stronger effect = lower value
[20] = locus YFR003C, strain YPI1, stronger effect = lower value
[21] = locus YFR019W, strain FAB1, stronger effect = lower value
[22] = locus YFR028C, strain CDC14, stronger effect = lower value
[23] = locus YGR040W, strain KSS1, stronger effect = lower value
[24] = locus YGR052W, strain FMP48, stronger effect = lower value
[25] = locus YGR092W, strain DBF2, stronger effect = lower value
[26] = locus YHR030C, strain SLT2, stronger effect = lower value
[27] = locus YHR079C, strain IRE1, stronger effect = lower value
[28] = locus YHR082C, strain KSP1, stronger effect = lower value
[29] = locus YHR205W, strain SCH9, stronger effect = lower value
[30] = locus YIL147C, strain SLN1, stronger effect = lower value
[31] = locus YJL095W, strain BCK1, stronger effect = lower value
[32] = locus YJL128C, strain PBS2, stronger effect = lower value
[33] = locus YJL157C, strain FAR1, stronger effect = lower value
[34] = locus YJR016C, strain ILV3, stronger effect = lower value
[35] = locus YJR066W, strain TOR1 (second series), stronger effect = lower value
[36] = locus YJR066W, strain TOR1, stronger effect = lower value
[37] = locus YKL048C, strain ELM1, stronger effect = lower value
[38] = locus YKL067W, strain YNK1, stronger effect = lower value
[39] = locus YKL101W, strain HSL1, stronger effect = lower value
[40] = locus YKL193C, strain SDS22, stronger effect = lower value
[41] = locus YKL203C, strain TOR2, stronger effect = lower value
[42] = locus YLR113W, strain HOG1, stronger effect = lower value
[43] = locus YLR133W, strain CKI1, stronger effect = lower value
[44] = locus YLR403W, strain SFP1, stronger effect = lower value
[45] = locus YML070W, strain DAK1, stronger effect = lower value
[46] = locus YMR001C, strain CDC5, stronger effect = lower value
[47] = locus YMR205C, strain PFK2 (second series), stronger effect = lower value
[48] = locus YMR277W, strain FCP1, stronger effect = lower value
[49] = locus YNL006W, strain LST8, stronger effect = lower value
[50] = locus YNL020C, strain ARK1, stronger effect = lower value
[51] = locus YNL161W, strain CBK1, stronger effect = lower value
[52] = locus YNL183C, strain NPR1, stronger effect = lower value
[53] = locus YNL207W, strain RIO2, stronger effect = lower value
[54] = locus YNL222W, strain SSU72, stronger effect = lower value
[55] = locus YNL307C, strain MCK1 (second series), stronger effect = lower value
[56] = locus YOL078W, strain AVO1, stronger effect = lower value
[57] = locus YOL136C, strain PFK27, stronger effect = lower value
[58] = locus YOR061W, strain CKA2, stronger effect = lower value
[59] = locus YOR119C, strain RIO1, stronger effect = lower value
[60] = locus YOR231W, strain MKK1, stronger effect = lower value
[61] = locus YOR329C, strain SCD5, stronger effect = lower value
[62] = locus YPL031C, strain PHO85, stronger effect = lower value
[63] = locus YPL153C, strain RAD53, stronger effect = lower value
[64] = locus YPL204W, strain HRR25, stronger effect = lower value
[65] = locus YPL209C, strain IPL1, stronger effect = lower value
[66] = locus YPL256C, strain CLN2, stronger effect = lower value
[67] = locus YPR025C, strain CCL1, stronger effect = lower value
[68] = locus YPR106W, strain ISR1, stronger effect = lower value
[69] = locus YPR111W, strain DBF20, stronger effect = lower value
[70] = strain NNK1, stronger effect = lower value
[71] = strain TSCII, stronger effect = lower value

Measured: normalized growth

O=C(NNc1ccccc1)c1cc(-c2ccc(Cl)cc2)oc1C(F)(F)F
active: [15] 0.615 | [16] 0.522 | [17] 0.629 | [23] 0.622 | [24] 0.38 | [25] 0.434 | [26] 0.289 | [28] 0.5 | [31] 0.293 | [36] 0.456 | [37] 0.762 | [38] 0.686 | [39] 0.521 | [41] 0.636 | [42] 0.234 | [43] 0.678 | [44] 0.653 | [45] 0.465 | [47] 0.667 | [50] 0.683 | [55] 0.549 | [59] 0.684 | [60] 0.46 | [62] 0.443 | [63] 0.339 | [64] 0.58 | [66] 0.492
inactive: [1] 0.947 | [2] 0.952 | [3] 0.934 | [4] 0.952 | [5] 0.942 | [6] 0.949 | [7] 0.957 | [8] 0.973 | [9] 0.95 | [10] 0.953 | [11] 0.714 | [12] 0.956 | [13] 0.94 | [14] 0.951 | [18] 0.958 | [19] 0.943 | [20] 0.958 | [21] 0.779 | [22] 0.942 | [27] 0.541 | [29] 0.624 | [30] 0.96 | [32] 0.975 | [33] 0.75 | [34] 0.95 | [35] 0.66 | [40] 0.954 | [46] 0.942 | [48] 0.953 | [49] 0.96 | [51] 0.944 | [52] 0.697 | [53] 0.959 | [54] 0.931 | [56] 0.952 | [57] 0.727 | [58] 0.795 | [61] 0.957 | [65] 0.926 | [67] 0.951 | [68] 0.933 | [69] 0.931 | [70] 0.939 | [71] 0.95

O=C(Nc1ccncc1)c1cc(-c2ccccc2)oc1C(F)(F)F
active: [42] 0.843
inactive: [1] 0.99 | [2] 0.985 | [3] 0.991 | [4] 0.988 | [5] 0.983 | [6] 0.991 | [7] 0.993 | [8] 0.992 | [9] 0.991 | [10] 0.979 | [11] 0.953 | [12] 0.989 | [13] 0.981 | [14] 0.989 | [15] 0.973 | [16] 0.946 | [17] 0.976 | [18] 0.99 | [19] 0.984 | [20] 0.99 | [21] 0.993 | [22] 0.984 | [23] 0.962 | [24] 1 | [25] 0.949 | [26] 1 | [27] 0.941 | [28] 1.01 | [29] 0.998 | [30] 0.994 | [31] 0.991 | [32] 0.958 | [33] 0.952 | [34] 0.988 | [35] 0.937 | [36] 1.03 | [37] 0.976 | [38] 0.968 | [39] 0.977 | [40] 0.988 | [41] 1.04 | [43] 0.975 | [44] 0.987 | [45] 0.951 | [46] 0.996 | [47] 0.973 | [48] 0.993 | [49] 0.992 | [50] 0.985 | [51] 0.982 | [52] 0.965 | [53] 0.98 | [54] 0.977 | [55] 0.976 | [56] 0.988 | [57] 0.953 | [58] 0.991 | [59] 1.03 | [60] 0.908 | [61] 0.998 | [62] 0.964 | [63] 0.959 | [64] 0.953 | [65] 0.976 | [66] 0.868 | [67] 0.99 | [68] 0.979 | [69] 0.98 | [70] 0.993 | [71] 0.989
